For 40 compounds, Potency results are on record in PubChem BioAssay (NCATS).

Results filed as inconclusive are left out. Calls of active or inactive are those of the source. The call rests on the fitted dose curve; in most records, active means well fitted cell-killing curve with a large enough effect; inconclusive means small, poorly fitted or top-dose-only effect, or effect the other way; inactive means no such curve, though single readings can be large or run the other way. Non-standard residues stand in square brackets, D forms with d. Residues, ends and D or L forms follow the SMILES beside them. *: point of attachment. Nva = CCC[C@H](N)C(=O)O; Cbz = O=C(OCc1ccccc1)*
Potency means the concentration at half of the fitted maximal effect.

The assay is described as follows: Quantitative High-Throughput drug screen in 47 multiple myeloma cell lines against the NCATS MIPE library collection: MMM1_PLB cell viability assay (AID 1918976). Further: nearly all actives have a fitted effect of over 35% in size. The conditions noted are these: MMM1 myeloma cells viability, CellTiter-Glo, 48 h; series mostly up to 45.8 µM. An excerpt:
PI: Beverly A. Mock Ph.D.
Laboratory of Cancer Biology and Genetics,
Center for Cancer Research, National Cancer Institute,
National Institute of Health, Bethesda, Maryland
Drug resistance and disease progression are common in multiple myeloma (MM) patients, underscoring the need for new therapeutic combinations. […] We hypothesized that effective combinations would reduce MYC expression and enhance p16 activity. […] These preclinical data identify potentially useful drug combinations for evaluation in drug-resistant MM and reveal potential mechanisms of combined drug sensitivity.
Described herein is the primary MIPE qHTS used to cherrypick compounds. Validated compounds were then further tested for potential synergistic activiy.
[1] Peat TJ, Gaikwad SM, Dubois W, Gyabaah-Kessie N, Zhang S, Gorjifard S, Phyo Z, Andres M, Hughitt VK, Simpson RM, Miller MA, Girvin AT, Taylor A, Williams D, D'Antonio N, Zhang Y, Rajagopalan A, Flietner E, Wilson K, Zhang X, Shinn P, Klumpp-Thomas C, McKnight C, Itkin Z, Chen L, Kazandijian D, Zhang J, Michalowski AM, Simmons JK, Keats J, Thomas CJ, Mock BA. Drug combinations identified by high-throughput screening promote cell cycle transition and upregulate Smad pathways in myeloma. Cancer Lett. 2023 Aug 1;568:216284. doi: 10.1016/j.canlet.2023.216284. Epub 2023 Jun 24. PMID: 37356470; PMCID: PMC10408729.
SEQUENCE No. (e.g., 1, 2, 3, etc.); […] (e.g., Cells, Incubation, Reagent, etc.); VALUE and DESCRIPTION.
1; Cells; 5 uL; white, solid bottom 1536-well Greiner assay plate.
2; Compounds; 23 nL; Kalypsis pin tool (Wako USA) equipped with a 1536-well pin head to transfer to the assay plates.
3; Incubation; 48 hours; 37C incubation.
4; Reagent;5uL; CellTiter Glo (Promega).
5; Detector; 425V; Luminescence; Viewlux PerkinElmer.
NOTES (numbers refer to Sequence numbers above)
1. The cell-based screening methods employed in this study were like those previously published. Briefly, the corresponding myeloma cell lines were screened in 1,536-well plates with 500 cells, 5-uL per well for inhibition of cell viability (assessed by measuring ATP levels with CellTiterGlo).
2. NCATS MIPE 4.0 library of approved and investigational drugs were added using the Kalypsis pin tool. Wells treated with DMSO only for 100% viability and media only for 0% viability were used as controls.
3. The assay plates were covered and incubated for 48 hours in a 37C, 5% CO2 incubator with controlled humidity.
4. After 48 hours, CellTilter-GloTM luminescent substrate mix (Promega) reagent was added to the assay plate and plates we incubated for 5 min at room temperature.
5. Signal was measured as median relative luminescence units on a ViewLux (PerkinElmer) multiplate reader.
[1] Heske CM, Davis MI, Baumgart JT, Wilson K, Gormally MV, Chen L, Zhang X, Ceribelli M, Duveau DY, Guha R, Ferrer M, Arnaldez FI, Ji J, Tran HL, Zhang Y, Mendoza A, Helman LJ, Thomas CJ. Matrix Screen Identifies Synergistic Combination of PARP Inhibitors and Nicotinamide Phosphoribosyltransferase (NAMPT) Inhibitors in Ewing Sarcoma. Clin Cancer Res. 2017 Dec 1;23(23):7301-7311. doi: 10.1158/1078-0432.CCR-17-1121. Epub 2017 Sep 12. PMID: 28899971; PMCID: PMC6636827.
Take `C[C@]12CC[C@@H]3c4ccc(O)cc4CC[C@H]3[C@H]1CC[C@H]2O`: the Potency is 16.6 µM (active).
The result for `C[C@H](NCc1ccc2c(c1)nc(NC(=O)c1ccc(-c3cn[nH]c3)s1)n2CCc1ccccc1)C(C)(C)C` reads 2.35 µM (active); that for `C=CCNC1=C2C[C@@H](C)C[C@H](OC)[C@@H](O)[C@@H](C)C=C(C)[C@H](OC(N)=O)[C@@H](OC)C=CC=C(C)C(=O)NC(=CC1=O)C2=O`, 5.9 µM (active).
As for `CCC[C@@H](C=O)NC(=O)[C@H](CC(C)C)NC(=O)[C@H](CC(C)C)NC(=O)OCc1ccccc1` (Cbz-Leu-Leu-[Nva]-aldehyde), the figure is 3.72 µM (active); as for `CNC(=O)c1ccc(Nc2cc(Nc3ccccc3S(=O)(=O)C(C)C)c3cc[nH]c3n2)nc1`, 11.8 µM (active).
The result for `COc1cc(OC)cc(-c2ccc3ncc4ccc(=O)n(-c5ccc(N6CCNCC6)c(C(F)(F)F)c5)c4c3c2)c1` reads 7.43 µM (active); that for `CC(O)(C#Cc1ccc2c(c1)N(c1nc(N)ncc1Cl)CC2)c1nccs1` (stereo not given), 20.9 µM (active).
On to `C=C1C(=CC=C2CCC[C@]3(C)[C@@H]([C@H](C)CCCC(C)(C)O)CC[C@@H]23)C[C@@H](O)C[C@@H]1O`, for which the Potency was 20.9 µM (active).
As for `N#CC(=C(N)Sc1ccc(N)cc1)c1ccccc1C(F)(F)F`, the entry is “inactive”; as for `Nc1ccn(C2CO[C@H](CO)O2)c(=O)n1` (stereo not given in full), 4.69 µM (active).
As for `Cc1ncc(-c2ccnc(Nc3ccc(S(C)(=O)=O)cc3)n2)n1C(C)C`, the figure is 4.69 µM (active); as for `CCCCCCCCCCCC(CC1OC(=O)C1CCCCCC)OC(=O)C(CC(C)C)NC=O` (stereo not given), 20.9 µM (active); as for `COc1ccc(S(=O)(=O)Nc2cccnc2Nc2ccc(O)cc2)cc1`, 1.48 µM (active).
On to `CNC(=O)Nc1ccc(-c2nc(N3CC4CCC(C3)O4)c3cnn(C4CCC5(CC4)OCCO5)c3n2)cc1`, for which the Potency was 0.0093 µM (active).
The result for `O=C1NCCc2[nH]c(-c3ccncc3)cc21` reads 16.6 µM (active); that for `CN1CCCN(C(=O)c2cccc(-c3ccc(C=C4C(=O)Nc5ccc(Cl)cc54)o3)c2)CC1`, 8.33 µM (active); that for `COc1cccc2c1C(=O)c1c(O)c3c(c(O)c1C2=O)C[C@@](O)(C(=O)CO)C[C@@H]3O[C@H]1C[C@H](N)[C@H](OC2CCCCO2)[C@H](C)O1` (stereo not given in full), 1.18 µM (active).
As for `Cn1cc(C[C@@H](N)C(=O)O)c2ccccc21`, the figure is 0.645 µM (active).
As for `CN[C@H]1[C@@H](O)[C@@H]2O[C@@H]3O[C@H](C)CC(=O)[C@]3(O)O[C@@H]2[C@@H](NC)[C@H]1O`, the figure is 1.66 µM (active).
Regarding `COc1ccc(C[C@@H](C)[C@@H](C)Cc2ccc(OC)c(OC)c2)cc1OC`, the Potency is 5.9 µM (active).
The result for `CC(=O)O[C@]1(C(C)=O)CC[C@H]2[C@@H]3C=C(C)C4=CC(=O)CC[C@]4(C)[C@@H]3CC[C@@]21C` reads 18.7 µM (active); that for `CC(Cc1ccc(O)c(O)c1)(NN)C(=O)O` (stereo not given), 11.8 µM (active).
The result for `CN1C(C(=O)Nc2ccccn2)=C(O)c2sc(Cl)cc2S1(=O)=O` reads 20.9 µM (active).
The result for `COc1cccc2c1C(=O)c1c(O)c3c(c(O)c1C2=O)C[C@@](O)(C(=O)CO)C[C@@H]3O[C@H]1C[C@H](N)[C@@H](O)[C@H](C)O1` reads 0.469 µM (active); that for `Cc1cnc(Nc2ccc(N3CCN(C)CC3)cc2)nc1Nc1cccc(S(=O)(=O)NC(C)(C)C)c1`, 2.96 µM (active).
In the case of `NC(=O)Nc1sc(-c2ccc(F)cc2)cc1C(N)=O`, the Potency was 3.32 µM (active).
The result for `Cc1cnn(C)c1C(=O)Nc1cc(Nc2ccc3c(C=Cc4ccccn4)n[nH]c3c2)ccc1F` reads 13.2 µM (active).
As for `CC(C)(O)Cn1c(NC(=O)c2ccc(-c3cn[nH]c3)s2)nc2cc(CN3CCOCC3)ccc21`, the figure is 2.09 µM (active); as for `CCc1ccc(C(=O)Nc2cc(CN3CCN(C)CC3)cc(C(F)(F)F)c2)cc1C#Cc1cnc2ccnn2c1`, 23.5 µM (active); as for `CCCCC(=O)O[C@]1(C(=O)CO)[C@@H](C)C[C@H]2[C@@H]3CCC4=CC(=O)C=C[C@]4(C)[C@@]3(F)[C@@H](O)C[C@@]21C`, “inactive”.
The result for `CCOc1cc2c(c(F)c1OCC)C(=N)N(CC(=O)c1cc(N3CCOCC3)c(OC)c(C(C)(C)C)c1)C2` reads 10.5 µM (active).
As for `N#CC(=Cc1ccc(O)c(O)c1)C(=O)NCc1ccccc1`, the Potency is 3.32 µM (active).
The result for `Nc1nc(N)c2nc(-c3cccc(O)c3)c(-c3cccc(O)c3)nc2n1` reads 20.9 µM (active); that for `N#Cc1ccc(COC[C@H]2O[C@@H](n3c(NCc4ccc(Cl)c(Cl)c4)nc4c(N)ncnc43)[C@@H](O)[C@@H]2O)cc1`, 4.69 µM (active); that for `C[C@@H](Oc1ccc2[nH]nc(C=Cc3cnn(CCO)c3)c2c1)c1c(Cl)cncc1Cl`, 1.87 µM (active).
As for `Cc1nc(NC(=O)N2CCC[C@@H]2C(N)=O)sc1-c1ccnc(C(C)(C)C(F)(F)F)c1`, the figure is 0.59 µM (active).
As for `C[C@H](CCC(=O)O)[C@H]1CCC2C3C[C@H](O)[C@@H]4C[C@H](O)CC[C@]4(C)C3CC[C@@]21C` (stereo not given in full), the figure is 0.833 µM (active); as for `CC(=O)ON=C1C(c2c(O)[nH]c3cc(Br)ccc23)=Nc2ccccc21`, 20.9 µM (active).
For the compound `COc1ccc(Nc2cc(-c3cnc(N)nc3)nc(N3CCOCC3)n2)cn1`, the Potency is 1.87 µM (active).
The result for `O=[N+]([O-])c1cn2c(n1)OC[C@@H](OCc1ccc(OC(F)(F)F)cc1)C2` reads 8.33 µM (active).
